About 79,000 compounds went through this panel and 15% of them were active in at least one assay; those are over-represented in the sample as a whole. The source made the active and inactive calls. Rule as the data show it: active = growth inhibition above about 70%; inactive = the rest.
Assays:
[1] = NCI Yeast Anticancer Drug Screen. Data for the rad52 strain (AID 147);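 also: 0% = growth of vehicle-treated control cultures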; settings: S. cerevisiae rad52 mutant growth inhibition, hits give high values
How it was run: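 Genetically altered yeast (DNA damage repair defect) treated with compound; inhibition calculated relative to vehicle.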

[2] = NCI Yeast Anticancer Drug Screen. Data for the wt1 strain (AID 149);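 also: 0% = growth of vehicle-treated wt1 cultures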; settings: S. cerevisiae wt1 strain (SPY 50644) growth inhibition, hits give high values
How it was run: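 Yeast wt1 strain exposed to compounds; growth inhibition measured relative to vehicle-treated controls.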

[3] = NCI Yeast Anticancer Drug Screen. Data for the mgt1 strain (AID 153); settings: S. cerevisiae mgt1 mutant growth inhibition, hits give high values
How it was run: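 Read-out: yeast growth inhibition vs vehicle control. Strain mgt1, drawn from a panel altered in DNA damage repair or cell cycle control.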

[4] = NCI Yeast Anticancer Drug Screen. Data for the rad50 strain (AID 155);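 also: 0% = growth of vehicle-only cultures of the same strain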; settings: S. cerevisiae rad50 strain growth inhibition, hits give high values
How it was run: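 Yeast carrying a defined DNA repair defect were exposed to test compounds, and growth was compared with vehicle-treated controls to give percent inhibition.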

[5] = NCI Yeast Anticancer Drug Screen. Data for the mec2-1 strain (AID 157); settings: S. cerevisiae mec2-1 strain, hits give high values
How it was run: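 Cells of the genetically defined mec2-1 yeast strain are incubated with test compound. Inhibition of growth is calculated against vehicle-treated controls.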

[6] = NCI Yeast Anticancer Drug Screen. Data for the rad14 strain (AID 159);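 also: 0% = growth of vehicle-treated control cultures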; settings: S. cerevisiae rad14 strain growth inhibition, hits give high values
How it was run: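 Yeast cells carrying a defined DNA-repair defect were exposed to compounds, and growth inhibition was calculated relative to vehicle-treated control cultures.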

[7] = NCI Yeast Anticancer Drug Screen. Data for the sgs1 mgt1 strain (AID 161);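 also: 0% = growth of cultures given vehicle only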; settings: S. cerevisiae sgs1 mgt1 strain, hits give high values
How it was run: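 Test agents were incubated with a DNA-repair-mutant yeast strain. Growth was then read and compared against vehicle-treated controls.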

[8] = NCI Yeast Anticancer Drug Screen. Data for the CLN2oe strain (AID 163);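 also: 0% = growth of vehicle-only control cultures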; settings: S. cerevisiae CLN2oe strain, hits give high values
How it was run: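 Strain altered in cell-cycle control, incubated with compound; growth compared to solvent-treated controls.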

[9] = NCI Yeast Anticancer Drug Screen. Data for the cln2 rad14 strain (AID 165);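 also: 0% = growth equal to vehicle treated cultures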; settings: S. cerevisiae cln2 rad14 strain, hits give high values
How it was run: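 The screen exposed genetically defined yeast (cln2 rad14) to test compounds and scored growth inhibition relative to vehicle-treated controls.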

[10] = NCI Yeast Anticancer Drug Screen. Data for the bub3 strain (AID 167); settings: S. cerevisiae bub3 mutant strain, hits give high values
How it was run: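 Compounds were applied to a genetically altered yeast strain carrying a cell-cycle control defect. Growth inhibition was scored against vehicle-treated controls.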

[11] = NCI Yeast Anticancer Drug Screen. Data for the wt2 strain (AID 169);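 also: 0% = growth of vehicle-treated yeast cultures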; settings: S. cerevisiae wt2 strain growth inhibition, hits give high values
How it was run: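 Steps: yeast strain treated with compound; growth recorded; inhibition calculated relative to cultures given vehicle alone.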

[12] = NCI Yeast Anticancer Drug Screen. Data for the mlh1 strain (AID 171);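 also: 0% = growth of vehicle-treated control cultures of the same strain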; settings: S. cerevisiae mlh1 strain growth inhibition, hits give high values
How it was run: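 Yeast screen: mutant strain plus compound, growth scored against vehicle control wells.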

[13] = NCI Yeast Anticancer Drug Screen. Data for the sgs1 strain (AID 173);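 also: 0% = growth of vehicle-only control cultures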; settings: S. cerevisiae sgs1 mutant, hits give high values
How it was run: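 Inhibition of yeast growth served as the measure. The mutant strain was treated with each compound, and growth was normalised to cultures receiving vehicle alone.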

[14] = NCI Yeast Anticancer Drug Screen. Data for the mlh1 rad18 strain (AID 175); settings: S. cerevisiae mlh1 rad18 strain growth inhibition, hits give high values
How it was run: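 Compound-treated yeast growth, normalised to vehicle controls. Strain bears defined DNA repair mutations.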

[15] = NCI Yeast Anticancer Drug Screen. Data for the rad18 strain (AID 177); settings: S. cerevisiae rad18 mutant growth inhibition, hits give high values
How it was run: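 Inhibition values reflect reduced yeast growth compared with vehicle-treated controls, using a strain engineered with a DNA damage repair defect.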

[16] = NCI Yeast Anticancer Drug Screen. Data for the rad50EPP+ strain (AID 151);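 also: 0% = growth of vehicle-treated control cultures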; settings: S. cerevisiae rad50 mutant strain, hits give high values
How it was run: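 Strain rad50EPP+; compound exposure; % growth inhibition vs vehicle.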

[17] = at 5.0 µM (retest, dose inferred, filed as 0.5)
[18] = at 50.0 µM (retest, dose inferred, filed as 5.0)

Measured: growth inhibition

COc1cc(CC2CC(c3ccc4c(c3)OCO4)OC2=O)cc(OC)c1OC (stereo unspecified)
active: [10]; at 100.0 µM 82%
inactive: [1]; at 1.2 µM -1% | [1]; at 3.7 µM -1% | [1]; at 11.0 µM 1% | [1]; at 33.0 µM 3% | [1]; at 100.0 µM 7% | [2]; at 1.2 µM -2% | [2]; at 3.7 µM -3% | [2]; at 11.0 µM -4% | [2]; at 33.0 µM -3% | [2]; at 100.0 µM 0% | [3]; at 1.2 µM -1% | [3]; at 3.7 µM 1% | [3]; at 11.0 µM 1% | [3]; at 33.0 µM 1% | [3]; at 100.0 µM 6% | [4]; at 1.2 µM 0% | [4]; at 3.7 µM 1% | [4]; [17] -6% | [4]; at 11.0 µM 3% | [4]; at 33.0 µM 8% | [4]; [18] 12% | [4]; at 50.0 µM -10.2% | [4]; at 100.0 µM 13% | [5]; at 1.2 µM 0% | [5]; at 3.7 µM -2% | [5]; [17] 6% | [5]; at 11.0 µM 2% | [5]; at 33.0 µM 7% | [5]; [18] 11% | [5]; at 50.0 µM -13.4% | [5]; at 100.0 µM 16% | [6]; at 1.2 µM -2% | [6]; at 3.7 µM -3% | [6]; at 11.0 µM -1% | [6]; at 33.0 µM 4% | [6]; at 100.0 µM 12% | [7]; [17] 2% | [7]; [18] 6% | [7]; at 50.0 µM -2.9% | [8]; at 1.2 µM 2% | [8]; at 3.7 µM 1% | [8]; at 11.0 µM 5% | [8]; at 33.0 µM 7% | [8]; at 100.0 µM 15% | [9]; [17] -1% | [9]; [18] 7% | [9]; at 50.0 µM 1.35% | [10]; at 1.2 µM 15% | [10]; at 3.7 µM 28% | [10]; [17] 24% | [10]; at 11.0 µM 43% | [10]; at 33.0 µM 58% | [10]; [18] 54% | [10]; at 50.0 µM 38.5% | [11]; at 1.2 µM -2% | [11]; at 3.7 µM -4% | [11]; at 11.0 µM -3% | [11]; at 33.0 µM -5% | [11]; at 100.0 µM 0% | [12]; at 1.2 µM -4% | [12]; at 3.7 µM -3% | [12]; at 11.0 µM -1% | [12]; at 33.0 µM 3% | [12]; at 100.0 µM 11% | [13]; at 1.2 µM -2% | [13]; at 3.7 µM -2% | [13]; at 11.0 µM -2% | [13]; at 33.0 µM 0% | [13]; at 100.0 µM 9% | [14]; [17] -2% | [14]; [18] 8% | [14]; at 50.0 µM 18.2% | [15]; at 1.2 µM -4% | [15]; at 3.7 µM -3% | [15]; at 11.0 µM -1% | [15]; at 33.0 µM 0% | [15]; at 100.0 µM 10%

Cc1cc(N=Nc2ccc(S(=O)(=O)[O-])cc2)cc(C(=O)[O-])c1[O-].NC1CCCCC1N.[Na+].[Pt+4]
inactive: [1]; at 1.2 µM 6% | [1]; at 3.7 µM 33% | [2]; at 1.2 µM 3% | [2]; at 3.7 µM 44% | [16]; at 1.2 µM 25% | [4]; at 1.2 µM -23% | [4]; [17] 20% | [5]; at 1.2 µM 9% | [5]; [17] 32% | [7]; [17] 68% | [8]; at 1.2 µM 5% | [8]; at 3.7 µM 21% | [9]; [17] 49% | [10]; at 1.2 µM -21% | [10]; at 3.7 µM 40% | [10]; [17] 50% | [11]; at 1.2 µM -2% | [12]; at 1.2 µM 7% | [12]; at 3.7 µM 66% | [13]; at 1.2 µM 21% | [13]; at 3.7 µM 63% | [14]; [17] 33% | [15]; at 1.2 µM -26% | [15]; at 3.7 µM 42%
active: [1]; at 11.0 µM 99% | [1]; at 33.0 µM 98% | [1]; at 100.0 µM 98% | [2]; at 11.0 µM 98% | [2]; at 33.0 µM 98% | [2]; at 100.0 µM 98% | [16]; at 3.7 µM 95% | [16]; at 11.0 µM 99% | [16]; at 33.0 µM 99% | [16]; at 100.0 µM 98% | [4]; at 3.7 µM 84% | [4]; at 11.0 µM 98% | [4]; at 33.0 µM 98% | [4]; [18] 98% | [4]; at 50.0 µM 87.7% | [4]; at 100.0 µM 98% | [5]; at 3.7 µM 77% | [5]; at 11.0 µM 99% | [5]; at 33.0 µM 99% | [5]; [18] 99% | [5]; at 50.0 µM 91.2% | [5]; at 100.0 µM 98% | [7]; [18] 99% | [7]; at 50.0 µM 92% | [8]; at 11.0 µM 95% | [8]; at 33.0 µM 99% | [8]; at 100.0 µM 98% | [9]; [18] 97% | [9]; at 50.0 µM 92% | [10]; at 11.0 µM 99% | [10]; at 33.0 µM 98% | [10]; [18] 98% | [10]; at 50.0 µM 90.2% | [10]; at 100.0 µM 98% | [11]; at 3.7 µM 93% | [11]; at 11.0 µM 98% | [11]; at 33.0 µM 98% | [11]; at 100.0 µM 97% | [12]; at 11.0 µM 99% | [12]; at 33.0 µM 99% | [12]; at 100.0 µM 98% | [13]; at 11.0 µM 99% | [13]; at 33.0 µM 99% | [13]; at 100.0 µM 99% | [14]; [18] 98% | [14]; at 50.0 µM 85.8% | [15]; at 11.0 µM 97% | [15]; at 33.0 µM 98% | [15]; at 100.0 µM 98%

— PubChem BioAssay (NCI)
